Screening data as filed in PubChem.
A selection: hits, their analogues and other compounds. The true share with any hit is near 10%.
G9a block: qHTS Assay for Inhibitors of Histone Lysine Methyltransferase G9a; Histone-lysine N-methyltransferase EHMT2 (Homo sapiens), Q96KQ7; G9a H3K9 monomethylation, AlphaScreen, 2 h; Potency, µM (series often up to 102 µM), usual class: inhibitors; hit rate 8.8% among 350,000; AID 504332, 2011; also: nearly all actives have a fitted effect of over 75% in size
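Quantitative HTS format: methyltransferase activity on a biotin-tagged H3K9 peptide is measured by AlphaScreen, using a rabbit anti-monomethyl-H3K9 antibody with streptavidin donor and anti-IgG acceptor beads. Final levels are 20 nM enzyme, 500 nM peptide, 20 uM SAM; 2 h RT.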
CCT chaperon mod: High-Throughput Screening for Modulators of Cytosolic Chaperonin Activity. activity change, % (concentration not given with the values), hits read low. hit rate 0.3% among 360,000. purified chaperonin ATPase assay, HTRF ADP detection, 30 min; in the data active = activity change below about -30%
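Enzyme 40 or 20 nM (batch-dependent) in Tris pH 7.4/KCl/MgCl2/DTT; cpd 76 uM single point; ATP 10 uM; 30 min 37 °C; Transcreener ADP HTRF detection, 30 min RT; ratio 665/615.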
VDR inh: Inhibitors of the vitamin D receptor (VDR): qHTS | Vitamin D3 receptor (Homo sapiens), P11473 | VDR-SRC2-3 peptide fluorescence polarization, 2 h | Potency, µM, actives largely listed as inhibitors | hit rate 0.93% among 400,000 | AID 504847, 2011
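Fluorescence polarization assay measuring small-molecule disruption of VDR binding to the coregulator peptide SRC2-3. Compounds were pin-transferred (23 nl) into the reagent mix and incubated 2 h at room temperature before reading.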
Sfp inh: qHTS Assay for Inhibitors of Bacillus subtilis Sfp phosphopantetheinyl transferase (PPTase); 4'-phosphopantetheinyl transferase ffp (Bacillus subtilis), Q9F4F7; Biochemical Sfp PPTase activity, qHTS; Potency, µM, hits mostly inhibitors; hit rate 3.5% among 310,000; AID 1490, 2009;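 also: the enzyme is Sfp with the accession as filed and its product quenches rhodamine fluorescence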
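Sfp 15 nM + cpd, 15 min RT; start w/ rhodamine-CoA 5 uM, BHQ-2-YbbR 12.5 uM (final); 50 mM Hepes pH 7.6, 10 mM MgCl2, 0.01% NP-40, 0.01% BSA; read 525/598 nm at 0 and 30 min.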
PLK1 PBD inh: qHTS for Inhibitors of PLK1-PDB (polo-like kinase 1 - polo-box domain): Primary Screen; Plk1 PBD binding of FITC phosphopeptide, fluorescence polarization; Potency, µM, actives largely listed as inhibitors; hit rate 2.8% among 360,000; AID 720504, 2013; also: series mostly up to about 57 µM; nearly all actives have a fitted effect of over 65% in size
Target sequence (P53350 whole entry, looked up, the tested form may be a part): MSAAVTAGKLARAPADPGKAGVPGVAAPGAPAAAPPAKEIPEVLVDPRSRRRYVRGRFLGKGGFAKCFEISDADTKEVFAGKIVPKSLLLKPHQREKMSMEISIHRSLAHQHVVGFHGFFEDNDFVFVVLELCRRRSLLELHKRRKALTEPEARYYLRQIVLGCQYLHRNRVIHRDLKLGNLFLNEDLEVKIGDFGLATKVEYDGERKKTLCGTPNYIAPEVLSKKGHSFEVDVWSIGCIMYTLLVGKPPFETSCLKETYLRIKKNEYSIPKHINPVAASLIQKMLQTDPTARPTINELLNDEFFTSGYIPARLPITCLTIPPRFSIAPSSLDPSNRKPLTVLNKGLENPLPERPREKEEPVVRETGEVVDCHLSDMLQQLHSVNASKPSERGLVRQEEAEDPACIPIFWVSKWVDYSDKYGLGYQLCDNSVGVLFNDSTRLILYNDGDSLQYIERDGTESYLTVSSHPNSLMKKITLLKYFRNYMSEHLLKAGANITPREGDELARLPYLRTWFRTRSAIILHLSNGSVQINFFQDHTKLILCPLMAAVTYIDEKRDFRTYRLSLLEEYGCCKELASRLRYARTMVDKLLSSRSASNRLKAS
MmCpn inh: Inhibitors of TCP-1 ring complex (TRiC) of Methanococcus maripaludis (MmCpn): qHTS; Chaperonin Mm-Cpn (Methanococcus maripaludis); purified Mm-Cpn ATPase, ADP Transcreener TR-FRET; Potency, µM (titrated, usually from 76.9 µM), actives largely listed as inhibitors; hit rate 0.031% among 330,000; AID 504842, 2011; also: nearly all actives have a fitted effect of over 80% in size
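Eu-cryptate anti-ADP/ADP-d2 competition gives a ratio inversely related to ADP. Enzyme at 25 nM was pre-exposed to compound for 10 min, then given 10 uM ATP for 30 min, 37°C throughout.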
Hits are given with their value; i = inactive; ? = inconclusive; nt = no result given; [ ] = remark or other dose. Unless noted, calls follow the shape of the dose curve; as a rule, active = well fitted curve in the direction sought with a large enough effect; inconclusive = small, poorly fitted or top-dose-only effect, or another doubt; inactive = no such curve, though single readings can be large; an effect the other way counts as inactive or inconclusive.

SMILES	G9a block	CCT chaperon mod	VDR inh	Sfp inh	PLK1 PBD inh	MmCpn inh
COc1ccc(C(=O)NCC(=O)O)cc1	i	i	i	i	i	nt
C=CCn1c(SCC(=O)c2ccc(CNC(C)=O)o2)nc2scc(C3CC3)c2c1=O	i[12.7 µM]	i	i	45µM	30µM	i
CC1(C)C(=O)Nc2ccccc2N1C(=O)COC(=O)c1cc([N+](=O)[O-])ccc1N	20µM	i	i	i	i	i
S=C1NNC2(CC3CC2C2CCCC32)NN1 (configuration not stated)	1.8µM	i	i	i	i	i
CCOC(=O)CSC1=C(C#N)C(=O)NC(c2ccc(OC)cc2)S1 (configuration not stated)	?	i	?	45µM	12µM	i
O=S(=O)(c1ccc(F)cc1)N1CCC(n2c(C(F)(F)F)nc3cccnc32)CC1	i	nt	i	nt	nt	nt
COC(=O)c1c(-c2ccc(OC)cc2)sc2ccc(OC)cc12	nt	i	i	nt	i	45µM
Brc1ccc2[nH]c3nc(SCCN4CCOCC4)nnc3c2c1	40µM	i	i	i	i	i
COc1ccc(NC(=O)CSc2ncccc2C(=O)O)cc1OC	?	nt	i	nt	nt	nt
O=C(O)C1Cc2ccccc2CN1S(=O)(=O)c1ccccc1 (configuration not stated)	?	i	i	i	i	i[15.4 µM]
O=C1S/C(=C\c2cccs2)C(=O)N1c1ccc(O)cc1	i	i	i	i	i	i
Cc1ccc2nc(-c3ccc(Cl)c(NC(=O)COc4ccc([N+](=O)[O-])cc4)c3)oc2c1	i	nt	i	nt	nt	nt
COC(=O)CC(=O)CSc1nc2cc(C(=O)NC(C)C)ccc2c(=O)n1CCc1ccccc1	i	nt	i	nt	nt	nt
CC(C)c1ccc(N2CCN(C(=O)c3ccccc3NC(=O)/C=C\C(=O)O)CC2)cc1	?	i	i	79µM	i	i
Cc1ccc(C(=O)O)cc1-c1ccc(/C=C2/NC(=O)N(c3ccccc3)C2=O)o1	10µM	i	i	22µM	?	i
CC1CCN(c2oc(-c3ccc(COc4ccccc4)o3)nc2C#N)CC1	5.01µM	nt	i	nt	nt	nt
O=C(NN=C1c2ccccc2-c2ccccc21)c1ccccc1	10µM	i	i	?	i	i
COc1ccc(N2CCN(S(=O)(=O)c3csc(C(N)=O)c3)CC2)cc1	i	nt	i	nt	nt	nt
CCN(CCCNC(=O)c1nn(-c2ccc(OC)c(Cl)c2)c(=O)c2c1c1ccccc1n2C)c1cccc(C)c1	i	nt	i	nt	nt	nt
COC(=O)c1ccc(CSc2ncn[nH]2)o1	70.8µM	i	i	i	i	i
S=c1c2c(nc3nc[nH]n13)CCC2	nt	i	i	14µM	i	i
O=C(Nc1ccccc1Br)N1CCC(CN2CCCC2)CC1	?	nt	i	nt	nt	nt
COC(=O)c1ccc(NC(=O)CC2C(=O)N(c3ccc(Cl)cc3)C(=O)N2Cc2cccs2)cc1 (configuration not stated)	i	nt	i	nt	nt	nt
Cc1csc(CNC(=O)CC2C(=O)NCCN2Cc2ccc(F)cc2Cl)n1 (configuration not stated)	i	i	i	i	i	i
Cc1ccc(-n2nc(-c3ccco3)cc2C(=O)O)c(C)c1	18µM	i	i	10µM	i	i
SMILES	G9a block	CCT chaperon mod	VDR inh	Sfp inh	PLK1 PBD inh	MmCpn inh
COc1ccc(CN(C)c2ccc(-c3nc(-c4ccc(OC)c(OC)c4)no3)cc2[N+](=O)[O-])cc1	i	nt	i	nt	nt	nt
NNc1nc2ccc(Cl)cc2s1	56µM	i	i	i	i	i
S=C(c1ccc(-c2ccccc2)cc1)N1CCOCC1	40µM	i	i	i	?	i
CC(Sc1ccc2ccccc2n1)C(=O)O (configuration not stated)	50.1µM	i	i	i	i	i
O=C1NN(c2ccc(F)cc2)C(=O)/C1=C/c1cccs1	44.7µM	i	?	i	i	i
O=C(CSc1nnc2c(n1)[nH]c1ccccc12)Nc1ccc(N2CCOCC2)cc1	nt	i	i	7.9µM	?	i
O=C(Nc1ccc2c(c1)CCCN2C(=O)c1cccs1)c1ccccc1	i	i	i	i	21.2µM	i
CC1(c2ccccc2)NC(=S)N2C1NC(=S)N2c1ccccc1 (configuration not stated)	50.1µM	i	i	i	i	i
COc1ccccc1N1CCN(C2CCCN(S(=O)(=O)c3ccc(C)cc3)C2)CC1 (configuration not stated)	56.2µM	i	i	i	i	i
CCOC(=O)C1CCN(C(=O)c2cc(COc3ccc(OC)c4ccccc34)on2)CC1	44.7µM	i	i	i	i	i
COc1ccc(NC(=O)CSc2nc(-c3ccco3)nc3cc(=O)[nH]n23)cc1	i	nt	i	nt	nt	nt
Fc1ccc(-n2cc(-c3ccccc3)c3c(NC4CCCCC4)ncnc32)cc1	i	nt	i	nt	nt	nt
Cc1ccccc1NC(=S)Nc1cccc2cnccc12	1.78µM	i	i	3.16µM	?	i
Cc1ccc(C(=O)Nc2nncs2)cc1S(=O)(=O)N1CCOCC1	i[12.7 µM]	i	?	i	i	i
CCNc1ncc2nc(-c3ccc(OC)cc3)c(=O)n(Cc3cccs3)c2n1	i[0.501 µM]	nt	i	i	nt	nt
Cc1onc(-c2c(F)cccc2Cl)c1C(=O)N1CCCC1	i	i	i	nt	i	i
CNC(=O)c1nnsc1S(=O)(=O)c1ccc(Cl)cc1	14µM	i	10µM	7.1µM	12µM	i
CC1CCCN(C(=O)c2cc3c(=O)n(C)c4ccccc4c3s2)C1 (configuration not stated)	i	nt	i	nt	nt	nt
COc1cc(-c2ccno2)ccc1S(=O)(=O)N1CCN(c2ccccc2)CC1	i	nt	i	nt	nt	nt
Cc1nc(NC(=O)c2ccc(Cl)cc2)nc2cc3c(cc12)OCO3	i	i	i	i	i	i
O=C1C2C(c3ccccc3)CC=CC2C(c2ccc(C(F)(F)F)cc2)N1Cc1ccccc1 (configuration not stated)	nt	nt	i	i	nt	nt
COC(=O)N1C(=O)[C@@](c2ccccc2)(C2CCCCC2)N1C(=O)OC	i	i	?	i	?	i
O=C(O)c1ccc(N=NN2CCCC2)cc1	35µM	i	i	i	i	i
CC1=C(C(=O)NCc2cccc(Cl)c2)C2(CCCCCC2)OC1=O	i	nt	i	nt	nt	nt
COc1ccc(NC(=O)Cn2c(=O)oc3cc(S(=O)(=O)N4CCCC4)ccc32)cc1OC	i	nt	i	nt	nt	nt
O=C(CSc1ccc([N+](=O)[O-])cn1)Nc1ccccc1N1CCOCC1	40µM	i	i	i	i	i
Cc1cc(C)c2c(=O)cc(C(=O)Nc3ccc(C)c(Cl)c3)oc2c1	?	nt	i	nt	nt	nt
